# Laboratory results from paper PMC7862700, “An all-to-all approach to the identification of sequence-specific readers for epigenetic DNA modifications on cytosine”.
# Assays:
# Assay in all cases: DAPPL (digital affinity profiling via proximity ligation, sequencing); 10 mM Tris-HCl pH 7.5, 50 mM NaCl, 1 mM DTT, 4% glycerol, room temperature, 30 min; GST-TFs on glutathione beads, 16-mer random dsDNA library, 0.1% formaldehyde crosslink after washing; high values mean tight binding
# Conditions in all cases: protein: recombinant; tags: N-terminal GST; dsDNA, one strand shown
# [1] = biological target: T1, FLI1 (Homo sapiens, UniProt Q01543 1-452)
# T1 sequence: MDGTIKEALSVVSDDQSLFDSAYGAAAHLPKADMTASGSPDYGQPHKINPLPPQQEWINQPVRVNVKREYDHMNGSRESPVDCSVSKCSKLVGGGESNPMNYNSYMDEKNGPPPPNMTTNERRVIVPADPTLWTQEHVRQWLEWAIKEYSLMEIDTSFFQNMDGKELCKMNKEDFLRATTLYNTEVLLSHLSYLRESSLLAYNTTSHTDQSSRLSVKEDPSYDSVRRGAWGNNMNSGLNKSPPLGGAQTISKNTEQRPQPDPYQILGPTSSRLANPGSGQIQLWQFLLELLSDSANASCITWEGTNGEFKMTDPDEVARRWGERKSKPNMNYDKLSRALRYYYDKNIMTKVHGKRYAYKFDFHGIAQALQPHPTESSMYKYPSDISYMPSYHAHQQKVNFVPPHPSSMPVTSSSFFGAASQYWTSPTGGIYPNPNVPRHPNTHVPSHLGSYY
# In short: (§1)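 Human transcription factors carrying a GST fusion were produced in yeast, bound to glutathione beads, tagged with DNA barcodes and pooled together with a tag-only sample. Each pool was held with 200 nmole of a random double-stranded 16-mer DNA library in Tris/NaCl/DTT/glycerol buffer for 30 min at room temperature, then washed, crosslinked in 0.1% formaldehyde, proximity-ligated with BsaI/T4 ligase (1 h, 37 °C), PCR-amplified and sequenced on an Illumina NextSeq500. Binding signal is the read frequency of each hexamer for a given factor divided by its frequency in the tag-only sample.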
# [2] = biological target: T2, ELK1 (Homo sapiens, UniProt P19419 1-428)
# T2 sequence: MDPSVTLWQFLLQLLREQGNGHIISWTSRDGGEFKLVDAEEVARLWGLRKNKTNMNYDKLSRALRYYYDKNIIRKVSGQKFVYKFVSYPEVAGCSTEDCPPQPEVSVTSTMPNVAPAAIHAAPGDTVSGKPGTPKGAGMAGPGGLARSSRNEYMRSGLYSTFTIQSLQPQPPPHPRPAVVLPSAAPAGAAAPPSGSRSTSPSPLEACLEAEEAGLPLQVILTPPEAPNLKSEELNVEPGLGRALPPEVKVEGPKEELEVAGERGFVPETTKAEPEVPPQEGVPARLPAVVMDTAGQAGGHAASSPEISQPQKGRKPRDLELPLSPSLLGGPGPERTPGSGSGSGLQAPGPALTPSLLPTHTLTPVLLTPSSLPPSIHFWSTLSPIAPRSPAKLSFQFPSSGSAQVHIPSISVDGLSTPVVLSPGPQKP
# In short: as §1
# [3] = biological target: T3, GABPA (Homo sapiens, UniProt Q06546 1-454)
# T3 sequence: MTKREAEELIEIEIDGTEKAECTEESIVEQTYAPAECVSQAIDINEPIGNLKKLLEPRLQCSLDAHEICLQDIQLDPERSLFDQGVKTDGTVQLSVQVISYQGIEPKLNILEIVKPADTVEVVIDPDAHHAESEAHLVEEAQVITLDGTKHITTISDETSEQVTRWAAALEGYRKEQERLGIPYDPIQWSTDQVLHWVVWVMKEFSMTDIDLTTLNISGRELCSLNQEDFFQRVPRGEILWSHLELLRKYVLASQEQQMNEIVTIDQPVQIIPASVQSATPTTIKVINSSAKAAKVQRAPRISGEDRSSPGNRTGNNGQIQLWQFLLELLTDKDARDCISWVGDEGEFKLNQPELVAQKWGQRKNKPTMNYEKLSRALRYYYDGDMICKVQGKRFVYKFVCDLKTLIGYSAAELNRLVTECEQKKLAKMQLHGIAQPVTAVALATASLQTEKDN
# In short: as §1
# [4] = biological target: T4, ERG (Homo sapiens, UniProt P11308 1-479)
# T4 sequence: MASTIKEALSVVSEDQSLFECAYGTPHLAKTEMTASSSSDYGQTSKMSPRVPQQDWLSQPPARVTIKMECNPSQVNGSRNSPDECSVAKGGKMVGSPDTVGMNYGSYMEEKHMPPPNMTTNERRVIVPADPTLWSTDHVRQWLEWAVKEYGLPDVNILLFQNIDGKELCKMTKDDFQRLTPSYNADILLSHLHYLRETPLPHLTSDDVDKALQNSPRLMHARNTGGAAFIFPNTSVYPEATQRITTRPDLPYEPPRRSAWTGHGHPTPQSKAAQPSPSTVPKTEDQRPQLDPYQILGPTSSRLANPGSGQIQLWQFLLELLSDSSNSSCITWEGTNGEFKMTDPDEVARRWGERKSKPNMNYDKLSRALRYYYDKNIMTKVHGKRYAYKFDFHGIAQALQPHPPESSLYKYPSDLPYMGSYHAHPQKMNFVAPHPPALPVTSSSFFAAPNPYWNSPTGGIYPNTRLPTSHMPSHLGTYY
# In short: as §1
# [5] = biological target: ELF1 (Homo sapiens, UniProt P32519 1-619)
# In short: as §1
# [6] = biological target: T5, EHF (Homo sapiens, UniProt Q9NZC4 1-300)
# T5 sequence: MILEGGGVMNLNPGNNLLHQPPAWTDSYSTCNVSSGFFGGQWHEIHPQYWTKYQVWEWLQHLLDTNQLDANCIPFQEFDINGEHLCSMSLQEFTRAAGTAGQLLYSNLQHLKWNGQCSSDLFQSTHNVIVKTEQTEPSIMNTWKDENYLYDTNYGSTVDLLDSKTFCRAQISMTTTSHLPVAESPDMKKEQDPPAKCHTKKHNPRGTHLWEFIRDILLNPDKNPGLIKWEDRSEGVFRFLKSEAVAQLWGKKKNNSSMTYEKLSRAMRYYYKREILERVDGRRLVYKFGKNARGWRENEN
# In short: as §1
# [7] = biological target: SPI1 (Homo sapiens, UniProt P17947 1-270)
# In short: as §1
# [8] = biological target: SPIB (Homo sapiens, UniProt Q01892 1-262)
# In short: as §1
# [9] = biological target: T6, ELK3 (Homo sapiens, UniProt P41970 1-407)
# T6 sequence: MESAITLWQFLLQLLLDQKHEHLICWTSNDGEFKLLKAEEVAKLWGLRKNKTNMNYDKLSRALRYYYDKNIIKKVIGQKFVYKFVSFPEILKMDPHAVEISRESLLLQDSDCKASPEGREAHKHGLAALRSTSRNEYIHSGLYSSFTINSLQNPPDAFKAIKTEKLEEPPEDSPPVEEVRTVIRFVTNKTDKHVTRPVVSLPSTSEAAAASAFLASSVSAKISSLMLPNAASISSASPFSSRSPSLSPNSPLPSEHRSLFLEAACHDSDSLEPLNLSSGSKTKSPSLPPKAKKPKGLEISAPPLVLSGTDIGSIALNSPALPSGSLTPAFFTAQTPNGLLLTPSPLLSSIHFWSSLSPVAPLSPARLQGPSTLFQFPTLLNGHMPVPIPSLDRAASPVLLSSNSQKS
# In short: as §1
# [10] = biological target: T7, FEV (Homo sapiens, UniProt Q99581 1-238)
# T7 sequence: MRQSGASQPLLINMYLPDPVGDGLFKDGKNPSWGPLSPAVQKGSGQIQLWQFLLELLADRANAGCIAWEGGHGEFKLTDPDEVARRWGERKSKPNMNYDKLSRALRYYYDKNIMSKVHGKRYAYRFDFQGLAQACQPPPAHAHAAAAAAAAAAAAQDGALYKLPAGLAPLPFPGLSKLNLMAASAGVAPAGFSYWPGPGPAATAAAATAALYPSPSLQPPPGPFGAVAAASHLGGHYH
# In short: as §1
# [11] = biological target: ETV5 (Homo sapiens, UniProt P41161 1-510)
# In short: as §1
# [12] = biological target: ELF4 (Homo sapiens, UniProt Q99607 1-663)
# In short: as §1
# [13] = biological target: ETV1 (Homo sapiens, UniProt P50549 1-477)
# In short: as §1
# [14] = biological target: T8, ERF (Homo sapiens, UniProt P50548 1-548)
# T8 sequence: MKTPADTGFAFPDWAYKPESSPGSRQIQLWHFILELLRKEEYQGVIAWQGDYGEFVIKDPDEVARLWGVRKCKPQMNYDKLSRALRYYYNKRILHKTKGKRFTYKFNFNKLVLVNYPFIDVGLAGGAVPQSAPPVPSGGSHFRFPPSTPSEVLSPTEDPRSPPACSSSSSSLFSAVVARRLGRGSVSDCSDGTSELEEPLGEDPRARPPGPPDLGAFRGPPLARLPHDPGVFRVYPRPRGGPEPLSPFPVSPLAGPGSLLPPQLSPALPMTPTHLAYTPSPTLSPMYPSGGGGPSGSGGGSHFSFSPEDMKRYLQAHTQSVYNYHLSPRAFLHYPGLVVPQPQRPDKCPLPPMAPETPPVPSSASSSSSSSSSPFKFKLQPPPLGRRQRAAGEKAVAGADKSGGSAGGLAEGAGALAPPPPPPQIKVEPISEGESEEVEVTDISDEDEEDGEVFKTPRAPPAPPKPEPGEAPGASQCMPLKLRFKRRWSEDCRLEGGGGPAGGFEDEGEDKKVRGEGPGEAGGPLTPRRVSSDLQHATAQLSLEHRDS
# In short: as §1
# [15] = biological target: T9, ETV3L (Homo sapiens, UniProt Q6ZN32 1-361)
# T9 sequence: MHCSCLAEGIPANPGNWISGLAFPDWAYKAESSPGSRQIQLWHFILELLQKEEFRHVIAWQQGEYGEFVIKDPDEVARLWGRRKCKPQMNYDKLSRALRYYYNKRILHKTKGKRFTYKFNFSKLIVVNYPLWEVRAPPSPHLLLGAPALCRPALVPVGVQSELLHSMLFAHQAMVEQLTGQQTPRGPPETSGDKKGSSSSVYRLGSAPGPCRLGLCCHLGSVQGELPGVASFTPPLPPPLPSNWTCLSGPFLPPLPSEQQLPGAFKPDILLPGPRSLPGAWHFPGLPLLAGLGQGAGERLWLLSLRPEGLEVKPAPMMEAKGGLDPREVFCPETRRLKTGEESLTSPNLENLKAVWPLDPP
# In short: as §1
# [16] = biological target: T10, ETS2 (Homo sapiens, UniProt P15036 1-469)
# T10 sequence: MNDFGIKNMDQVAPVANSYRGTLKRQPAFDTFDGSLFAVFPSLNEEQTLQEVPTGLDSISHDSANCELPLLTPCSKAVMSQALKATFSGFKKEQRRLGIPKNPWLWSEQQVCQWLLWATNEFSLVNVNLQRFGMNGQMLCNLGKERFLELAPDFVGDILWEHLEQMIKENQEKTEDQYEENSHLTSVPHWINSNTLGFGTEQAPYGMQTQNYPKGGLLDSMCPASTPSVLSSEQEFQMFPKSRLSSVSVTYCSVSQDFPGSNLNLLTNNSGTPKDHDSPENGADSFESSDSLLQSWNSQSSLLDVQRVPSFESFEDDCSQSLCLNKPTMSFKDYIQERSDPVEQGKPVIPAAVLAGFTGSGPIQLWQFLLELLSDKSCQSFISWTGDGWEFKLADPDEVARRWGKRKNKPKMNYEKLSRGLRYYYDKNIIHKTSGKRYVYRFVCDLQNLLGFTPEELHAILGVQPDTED
# In short: as §1
# [17] = biological target: T11, SPDEF (Homo sapiens, UniProt O95238 1-335)
# T11 sequence: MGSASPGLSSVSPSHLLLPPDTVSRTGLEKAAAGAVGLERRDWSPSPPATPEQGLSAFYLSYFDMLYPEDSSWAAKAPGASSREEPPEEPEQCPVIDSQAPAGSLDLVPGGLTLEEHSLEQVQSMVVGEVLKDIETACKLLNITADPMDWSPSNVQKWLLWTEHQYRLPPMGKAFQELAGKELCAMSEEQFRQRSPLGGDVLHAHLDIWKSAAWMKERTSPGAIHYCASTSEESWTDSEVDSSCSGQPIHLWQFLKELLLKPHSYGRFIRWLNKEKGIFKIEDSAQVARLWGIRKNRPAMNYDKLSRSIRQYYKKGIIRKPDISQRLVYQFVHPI
# In short: as §1
# [18] = biological target: T12, ETV3 (Homo sapiens, UniProt P41162-2 1-143)
# T12 sequence: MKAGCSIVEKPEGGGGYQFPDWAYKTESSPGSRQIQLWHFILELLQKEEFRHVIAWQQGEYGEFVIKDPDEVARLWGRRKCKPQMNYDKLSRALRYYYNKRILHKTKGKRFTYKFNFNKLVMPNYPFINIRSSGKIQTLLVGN
# In short: as §1
# [19] = biological target: ETV6 (Homo sapiens, UniProt P41212 1-452)
# In short: as §1
# ELF1, sequence (P32519 whole entry): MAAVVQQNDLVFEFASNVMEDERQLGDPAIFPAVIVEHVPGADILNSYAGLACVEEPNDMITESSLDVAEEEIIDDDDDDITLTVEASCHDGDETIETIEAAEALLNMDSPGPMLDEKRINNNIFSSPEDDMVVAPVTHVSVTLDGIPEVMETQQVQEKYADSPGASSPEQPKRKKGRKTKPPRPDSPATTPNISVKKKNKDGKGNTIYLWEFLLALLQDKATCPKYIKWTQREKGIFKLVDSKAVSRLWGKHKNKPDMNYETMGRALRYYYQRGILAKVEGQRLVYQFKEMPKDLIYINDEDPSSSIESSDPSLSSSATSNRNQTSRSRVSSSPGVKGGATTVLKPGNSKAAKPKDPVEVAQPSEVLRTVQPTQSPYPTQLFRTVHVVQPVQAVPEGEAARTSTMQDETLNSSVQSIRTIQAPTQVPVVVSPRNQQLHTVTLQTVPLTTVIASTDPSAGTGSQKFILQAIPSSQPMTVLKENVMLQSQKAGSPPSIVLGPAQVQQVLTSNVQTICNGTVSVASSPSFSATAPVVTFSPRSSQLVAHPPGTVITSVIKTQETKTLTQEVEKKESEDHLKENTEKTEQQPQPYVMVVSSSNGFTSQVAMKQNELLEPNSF
# SPIB, sequence (Q01892 whole entry): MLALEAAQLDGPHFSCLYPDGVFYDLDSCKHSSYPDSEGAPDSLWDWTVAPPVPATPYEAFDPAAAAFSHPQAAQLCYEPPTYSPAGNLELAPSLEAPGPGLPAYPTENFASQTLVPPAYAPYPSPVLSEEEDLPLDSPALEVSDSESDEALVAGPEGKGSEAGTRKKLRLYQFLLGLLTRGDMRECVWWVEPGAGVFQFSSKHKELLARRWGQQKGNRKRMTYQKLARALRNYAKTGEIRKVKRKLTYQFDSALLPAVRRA
# ETV6, sequence (P41212 whole entry): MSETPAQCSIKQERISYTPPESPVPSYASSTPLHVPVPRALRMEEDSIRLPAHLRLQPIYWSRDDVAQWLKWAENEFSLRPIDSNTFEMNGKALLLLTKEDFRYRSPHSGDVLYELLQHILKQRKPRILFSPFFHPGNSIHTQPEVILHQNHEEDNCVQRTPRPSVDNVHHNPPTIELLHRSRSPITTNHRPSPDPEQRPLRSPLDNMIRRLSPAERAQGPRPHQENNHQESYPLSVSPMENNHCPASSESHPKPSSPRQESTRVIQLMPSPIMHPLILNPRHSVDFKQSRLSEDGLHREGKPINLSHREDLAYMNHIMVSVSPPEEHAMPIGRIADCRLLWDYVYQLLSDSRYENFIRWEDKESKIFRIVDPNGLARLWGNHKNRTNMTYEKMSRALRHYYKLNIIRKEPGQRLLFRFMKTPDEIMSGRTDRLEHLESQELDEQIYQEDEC
# ETV5, sequence (P41161 whole entry): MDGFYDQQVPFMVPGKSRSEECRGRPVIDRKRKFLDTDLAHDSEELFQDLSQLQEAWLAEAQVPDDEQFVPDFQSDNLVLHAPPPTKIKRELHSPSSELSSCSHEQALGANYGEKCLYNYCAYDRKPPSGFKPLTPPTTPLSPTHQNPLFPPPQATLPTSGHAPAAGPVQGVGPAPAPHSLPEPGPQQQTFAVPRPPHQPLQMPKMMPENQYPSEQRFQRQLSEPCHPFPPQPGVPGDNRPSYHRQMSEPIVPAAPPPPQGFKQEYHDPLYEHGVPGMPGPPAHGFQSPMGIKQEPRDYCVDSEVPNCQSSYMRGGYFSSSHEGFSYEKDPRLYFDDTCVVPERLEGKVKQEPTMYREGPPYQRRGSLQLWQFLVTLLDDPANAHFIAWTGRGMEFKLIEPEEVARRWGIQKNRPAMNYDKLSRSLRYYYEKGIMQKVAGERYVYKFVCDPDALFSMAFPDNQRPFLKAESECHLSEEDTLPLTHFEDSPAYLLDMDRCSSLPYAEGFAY
# ELF4, sequence (Q99607 whole entry): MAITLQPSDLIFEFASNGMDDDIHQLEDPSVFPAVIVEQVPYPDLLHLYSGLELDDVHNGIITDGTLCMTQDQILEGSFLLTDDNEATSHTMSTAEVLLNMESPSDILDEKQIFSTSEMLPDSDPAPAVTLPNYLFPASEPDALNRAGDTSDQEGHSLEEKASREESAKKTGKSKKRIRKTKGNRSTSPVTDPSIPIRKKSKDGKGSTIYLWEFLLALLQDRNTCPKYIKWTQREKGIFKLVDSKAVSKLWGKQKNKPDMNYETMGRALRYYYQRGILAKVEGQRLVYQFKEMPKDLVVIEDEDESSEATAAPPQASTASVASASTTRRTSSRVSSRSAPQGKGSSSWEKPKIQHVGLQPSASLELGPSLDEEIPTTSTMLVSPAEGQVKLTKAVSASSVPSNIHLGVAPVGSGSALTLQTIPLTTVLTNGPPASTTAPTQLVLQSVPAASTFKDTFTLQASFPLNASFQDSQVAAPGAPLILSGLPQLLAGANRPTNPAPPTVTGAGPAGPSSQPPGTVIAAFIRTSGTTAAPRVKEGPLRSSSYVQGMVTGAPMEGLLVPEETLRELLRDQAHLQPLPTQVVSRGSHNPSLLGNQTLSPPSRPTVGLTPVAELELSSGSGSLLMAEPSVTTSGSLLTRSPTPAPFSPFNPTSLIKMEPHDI
# ETV1, sequence (P50549 whole entry): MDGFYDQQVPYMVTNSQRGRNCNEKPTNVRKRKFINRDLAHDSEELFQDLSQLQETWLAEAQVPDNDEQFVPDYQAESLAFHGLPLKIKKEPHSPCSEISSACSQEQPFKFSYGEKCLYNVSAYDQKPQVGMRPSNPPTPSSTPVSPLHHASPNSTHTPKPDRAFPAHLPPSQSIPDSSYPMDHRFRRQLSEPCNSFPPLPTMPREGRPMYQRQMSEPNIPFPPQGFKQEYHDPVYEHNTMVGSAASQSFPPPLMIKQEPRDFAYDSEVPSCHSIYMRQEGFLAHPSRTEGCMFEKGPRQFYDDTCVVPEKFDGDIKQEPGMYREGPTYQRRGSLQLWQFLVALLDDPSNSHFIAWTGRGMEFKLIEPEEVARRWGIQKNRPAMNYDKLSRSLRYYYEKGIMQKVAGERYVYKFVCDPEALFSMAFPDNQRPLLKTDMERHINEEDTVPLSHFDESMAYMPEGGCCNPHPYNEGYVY
sequence,measurement,setting,value
TACCCC,binding signal,[1],"1.14 fold enrichment (6-mer frequency, TF over GST control)"
same,binding signal,[2],"1.11 fold enrichment (6-mer frequency, TF over GST control)"
same,binding signal,[3],"1.16 fold enrichment (6-mer frequency, TF over GST control)"
same,binding signal,[4],"1.07 fold enrichment (6-mer frequency, TF over GST control)"
same,binding signal,[5],"1.14 fold enrichment (6-mer frequency, TF over GST control)"
same,binding signal,[6],"1.12 fold enrichment (6-mer frequency, TF over GST control)"
same,binding signal,[7],"1.11 fold enrichment (6-mer frequency, TF over GST control)"
same,binding signal,[8],"1.09 fold enrichment (6-mer frequency, TF over GST control)"
same,binding signal,[9],"1.11 fold enrichment (6-mer frequency, TF over GST control)"
same,binding signal,[10],"1.07 fold enrichment (6-mer frequency, TF over GST control)"
same,binding signal,[11],"1.07 fold enrichment (6-mer frequency, TF over GST control)"
same,binding signal,[12],"1.15 fold enrichment (6-mer frequency, TF over GST control)"
same,binding signal,[13],"1.06 fold enrichment (6-mer frequency, TF over GST control)"
same,binding signal,[14],"1.02 fold enrichment (6-mer frequency, TF over GST control)"
same,binding signal,[15],"1.1 fold enrichment (6-mer frequency, TF over GST control)"
same,binding signal,[16],"1.21 fold enrichment (6-mer frequency, TF over GST control)"
same,binding signal,[17],"1.02 fold enrichment (6-mer frequency, TF over GST control)"
same,binding signal,[18],"1.09 fold enrichment (6-mer frequency, TF over GST control)"
same,binding signal,[19],"1.04 fold enrichment (6-mer frequency, TF over GST control)"
